# PubChem BioAssay (EPA / NIEHS)
# Several values for one entry are separate records, joined by “and”; a condition that tells them apart may be missing. Equal entries are not always repeated. Inconclusive results are not listed. Where a structure was tested more than once in an assay, its records may differ in their call. Activity calls are given as the source filed them. How the source made its calls: active means hit-call score of the fitted dose curve at least 0.9, where 1 is the maximum; inconclusive means response in the unintended direction; inactive means score below 0.9.
# Experiments:
# [1] = molecular target: Cellular tumor antigen p53 (Homo sapiens) (UniProt P04637); assay: TOX21_p53_BLA_p3_ratio: Tox21 HCT-116 p53 Agonism Beta-lactamase Assay, Ratio, Phase 3 (AID 2283596)
# Cellular tumor antigen p53 (Homo sapiens), sequence (P04637 whole entry, looked up): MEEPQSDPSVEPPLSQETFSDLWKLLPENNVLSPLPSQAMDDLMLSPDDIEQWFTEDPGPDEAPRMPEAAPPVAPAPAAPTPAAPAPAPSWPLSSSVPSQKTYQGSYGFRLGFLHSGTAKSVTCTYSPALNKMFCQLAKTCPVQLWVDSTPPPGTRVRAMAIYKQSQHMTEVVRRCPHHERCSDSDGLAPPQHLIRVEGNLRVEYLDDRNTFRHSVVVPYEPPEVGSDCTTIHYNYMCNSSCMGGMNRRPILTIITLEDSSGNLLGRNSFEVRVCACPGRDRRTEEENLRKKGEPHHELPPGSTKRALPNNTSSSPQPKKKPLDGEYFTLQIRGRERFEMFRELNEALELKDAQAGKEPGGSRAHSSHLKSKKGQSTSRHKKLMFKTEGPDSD
# Summary of the method: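 HCT116 p53-bla cells (4000/well) given compound in DMSO (217-fold dilution) after 5 h, incubated 16 h at 37C. CCF4-AM substrate 2 h at room temperature; 460/530 nm emission ratio, gain fitted against DMSO.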
# [2] = TOX21_p53_BLA_p4_viability: Viability Assessment in the Tox21 HCT-116 p53 Agonism Beta-lactamase Assay, Phase 4 (AID 2283597);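 further: hits lower the luminescence signal meaning cytotoxicity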
# Summary of the method: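 Following a 16 h exposure at 37C, the treated HCT116 wells were first read for the FRET ratio. They were then lysed with CellTiter-Glo, and ATP luminescence was recorded after 30 min at room temperature.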
# [3] = molecular target: Cellular tumor antigen p53 (Homo sapiens) (UniProt P04637); assay: TOX21_p53_BLA_p5_ratio: Tox21 HCT-116 p53 Agonism Beta-lactamase Assay, Ratio, Phase 5 (AID 2283599)
# Summary of the method: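 HCT-116 cells carrying a p53-inducible beta-lactamase reporter were seeded at 4000 cells/well and dosed after 5 h with compound in DMSO (217-fold dilution). After 16 h at 37C, CCF4-AM substrate was added for 2 h, and the 460/530 nm emission ratio was scored as gain-of-signal versus DMSO.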
# [4] = TOX21_p53_BLA_p5_viability: Viability Assessment in the Tox21 HCT-116 p53 Agonism Beta-lactamase Assay, Phase 5 (AID 2283600)
# Summary of the method: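 After the 460/530 nm beta-lactamase measurement, the wells received an ATP-detection luciferase reagent; signal was read 30 min later at RT. Compound treatment lasted 16 h on cells pre-incubated 5 h post-seeding.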
# [5] = molecular target: Cellular tumor antigen p53 (Homo sapiens) (UniProt P04637); assay: TOX21_p53_BLA_p4_ratio: Tox21 HCT-116 p53 Agonism Beta-lactamase Assay, Ratio, Phase 4 (AID 2283601)
# Summary of the method: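 HCT116 cells carrying an inducible beta-lactamase reporter were plated at 4000 cells/well, rested 5 h, then exposed to compounds in DMSO (217-fold dilution) for 16 h at 37C. CCF4-AM substrate was loaded 2 h at room temperature; 460/530 nm emission ratio scored gain-of-signal versus DMSO.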
# [6] = Tanguay_ZF_120hpf_MORT_legacy: (Legacy) Oregon State University Tanguay Lab 120 Hour Post-fertilization zebrafish Assay for Mortality (AID 2283633);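 on AC50: fitted as increase in binary mortality versus DMSO negative control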
# Summary of the method: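 Static waterborne exposure from 6 to 120 hpf at 28C of single dechorionated wild-type (5D) embryos per well, 0.64% DMSO final. Death recorded present/absent by brightfield at 24 and 120 hpf.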
# [7] = Tanguay_ZF_120hpf_YSE_legacy: (Legacy) Oregon State University Tanguay Lab 120 Hour Post-fertilization zebrafish Assay for Yolk Sac Edema (AID 2283634);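 on AC50: actives raise the incidence of yolk sac edema above the DMSO baseline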
# Summary of the method: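 Presence or absence of yolk sac edema was recorded at 120 hpf in surviving larvae. These were wild-type Tropical 5D embryos, chorion removed at 4 hpf, held in static exposure at 28C from 6 hpf with 0.64% DMSO vehicle.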
# [8] = Tanguay_ZF_120hpf_AXIS_legacy: (Legacy) Oregon State University Tanguay Lab 120 Hour Post-fertilization zebrafish Assay for Body Axis Malformation (AID 2283635);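 on AC50: potency for an increased fraction of larvae scored with body axis malformation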
# Summary of the method: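 Binary scoring of axis defects at 120 hpf under brightfield, fitted positive versus DMSO. Tropical 5D embryos, chorion removed by pronase at 4 hpf, were singly exposed in sealed, dark plates at 28C from 6 hpf; DMSO 0.64% final.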
# [9] = Tanguay_ZF_120hpf_EYE_legacy: (Legacy) Oregon State University Tanguay Lab 120 Hour Post-fertilization zebrafish Assay for Eye Malformation (AID 2283636);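 further: binary presence or absence of eye malformation scored by brightfield in 120 hpf larvae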
# Summary of the method: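 Dechorionated wild-type Tropical 5D zebrafish embryos were exposed statically from 6 hpf, one per well, to 120 hpf at 28C in sealed, foil-covered plates with 0.64% DMSO. Eye malformation was scored present/absent by brightfield microscopy against DMSO controls.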
# [10] = Tanguay_ZF_120hpf_SNOU_legacy: (Legacy) Oregon State University Tanguay Lab 120 Hour Post-fertilization zebrafish Assay for Snout Malformation (AID 2283637)
# Summary of the method: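 Tropical 5D wild-type zebrafish embryos, dechorionated with pronase at 4 hpf, were exposed singly from 6 hpf to 120 hpf statically at 28C in 0.64% DMSO. Snout malformation was scored present/absent by brightfield microscopy, fitted against DMSO.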
SMILES,AC50 [1],outcome [2],AC50 [3],AC50 [4],outcome [5],AC50 [6],outcome [7],outcome [8],outcome [9],outcome [10],outcome [1],outcome [3],outcome [4],AC50 [5],outcome [6],AC50 [2],AC50 [7],AC50 [8],AC50 [9],AC50 [10]
NS(=O)(=O)C(F)(F)C(F)(F)C(F)(F)C(F)(F)C(F)(F)C(F)(F)C(F)(F)C(F)(F)F,47 µM (active),inactive,82.3 µM (active),46.1 µM (active),inactive,24.9 µM (active),inactive,inactive,inactive,inactive,–,–,–,–,–,–,–,–,–,–
Cc1cc(-c2ccc(N)c(C)c2)ccc1N,–,inactive,–,–,inactive,–,inactive,inactive,inactive,inactive,inactive,inactive,inactive,70.7 µM (active),inactive,–,–,–,–,–
CC(C)C(=O)OCC(C)(C)C(OC(=O)C(C)C)C(C)C (stereo not drawn),–,inactive,–,–,inactive,26.2 µM (active),inactive,inactive,inactive,inactive,inactive,inactive,inactive,–,–,–,–,–,–,–
CC(C)(c1ccccc1)c1ccc(O)cc1,–,–,73.1 µM (active),–,–,19.1 µM (active),–,inactive,inactive,–,inactive,inactive,inactive,81.7 µM (active) and 70.4 µM (active),–,71 µM (active) and 65.8 µM (active),–,–,–,–
OCC(O)CO,–,inactive,–,–,inactive,–,–,–,–,–,inactive,inactive,inactive,–,–,–,–,–,–,–
CCCCCCCCCC[N+](C)(C)CCCCCCCCCC,74.3 µM (active) and 39.7 µM (active),–,72.9 µM (active) and 39.8 µM (active),23 µM (active),–,13.6 µM (active),inactive,inactive,inactive,inactive,–,–,–,26.8 µM (active) and 35 µM (active),–,23.4 µM (active) and 21.1 µM (active),–,–,–,–
CO/C=C(/C(=O)OC)c1ccccc1COc1cccc(C(F)(F)F)n1,6.17 µM (active),inactive,4.18 µM (active),–,–,–,–,–,–,–,–,–,inactive,5.53 µM (active),inactive,–,4.88 µM (active),6.06 µM (active),3.83 µM (active),2.99 µM (active)
CCC(C)c1cc([N+](=O)[O-])cc([N+](=O)[O-])c1O (stereo not drawn),0.984 µM (active),inactive,3.4 µM (active),–,–,0.462 µM (active),inactive,inactive,inactive,inactive,inactive,–,inactive,4.83 µM (active),–,–,–,–,–,–
CN(C)CCO,–,inactive,–,–,inactive,–,inactive,inactive,inactive,inactive,inactive,inactive,inactive,–,inactive,–,–,–,–,–
Clc1ccc(C(c2ccccc2Cl)C(Cl)(Cl)Cl)cc1 (stereo not drawn),46.3 µM (active),–,72.8 µM (active),72.2 µM (active),–,–,inactive,inactive,–,inactive,inactive,inactive,inactive,48.7 µM (active) and 76.4 µM (active),inactive,30.2 µM (active) and 62.2 µM (active),–,–,–,–
O=C(NC(=O)c1c(F)cccc1F)Nc1cc(Cl)c(OC(F)(F)C(F)F)c(Cl)c1,–,inactive,–,–,inactive,–,inactive,inactive,inactive,inactive,inactive,inactive,inactive,–,inactive,–,–,–,–,–
C[C@]12CCC(=O)C=C1CC[C@@H]1[C@@H]2CC[C@]2(C)C(=O)CC[C@@H]12,–,inactive,–,–,inactive,–,–,–,–,–,inactive,inactive,inactive,–,inactive,–,36.2 µM (active),40.2 µM (active),45.5 µM (active),37.7 µM (active)
C[C@]12CCC(=O)C=C1CC[C@@H]1[C@@H]2CC[C@@]2(C)[C@H]1CC[C@]2(C)O,–,inactive,47.1 µM (active),–,inactive,–,inactive,–,–,–,inactive,inactive,inactive,48.6 µM (active),inactive,–,–,–,–,–
Nc1ccc(-c2ccc(N)cc2)cc1,–,inactive,–,–,inactive,–,inactive,inactive,inactive,inactive,inactive,inactive,inactive,–,inactive,–,–,–,–,–
Oc1c(Cl)c(Cl)c(Cl)c(Cl)c1Cl,5.71 µM (active) and 1.86 µM (active),inactive,8.02 µM (active),–,–,0.801 µM (active),inactive,inactive,inactive,inactive,–,inactive,inactive,11.1 µM (active) and 2.43 µM (active),–,–,–,–,–,–
CC(C)(O)C(=O)Nc1ccc([N+](=O)[O-])c(C(F)(F)F)c1,–,inactive,–,–,inactive,–,inactive,–,–,–,inactive,inactive,inactive,–,inactive,–,–,6.35 µM (active),21.7 µM (active),7.43 µM (active)

SMILES,AC50 [1],outcome [2],AC50 [3],AC50 [4],outcome [5],AC50 [6],outcome [7],outcome [8],outcome [9],outcome [10],outcome [1],outcome [3],outcome [4],AC50 [5],outcome [6],AC50 [2],AC50 [7],AC50 [8],AC50 [9],AC50 [10]
O=NN(c1ccccc1)c1ccccc1,–,inactive,–,–,inactive,–,inactive,inactive,inactive,inactive,inactive,inactive,inactive,–,inactive,–,–,–,–,–
Oc1ccc(C(c2ccc(O)cc2)(C(F)(F)F)C(F)(F)F)cc1,54.2 µM (active),–,72.8 µM (active),72.3 µM (active),–,33 µM (active),–,–,–,–,inactive,inactive,inactive,57.3 µM (active) and 69.7 µM (active),–,63.7 µM (active) and 71.3 µM (active),57.4 µM (active),58.3 µM (active),53.9 µM (active),53.8 µM (active)
C=CC(=O)NCNC(=O)C=C,–,inactive,–,–,inactive,–,inactive,inactive,inactive,inactive,inactive,inactive,inactive,–,inactive,–,–,–,–,–
O=C(O)C(F)(F)C(F)(F)C(F)(F)C(F)(F)C(F)(F)C(F)(F)C(F)(F)C(F)(F)F,–,–,82.9 µM (active),–,inactive,–,inactive,inactive,inactive,inactive,inactive,–,inactive,–,inactive,46.1 µM (active),–,–,–,–
ClC1=C(Cl)[C@]2(Cl)[C@@H]3[C@@H](Cl)[C@H]4O[C@H]4[C@@H]3C1(Cl)C2(Cl)Cl,–,–,–,–,–,–,inactive,inactive,inactive,inactive,inactive,inactive,inactive,72.3 µM (active),inactive,65.1 µM (active),–,–,–,–
Cc1ccc(O)c(C)c1,–,inactive,–,–,inactive,–,inactive,inactive,inactive,inactive,inactive,inactive,inactive,–,inactive,–,–,–,–,–
COS(=O)(=O)OC,–,inactive,–,–,inactive,–,inactive,inactive,inactive,inactive,inactive,inactive,inactive,–,inactive,–,–,–,–,–
Cc1cccc([N+](=O)[O-])c1,–,inactive,–,–,inactive,–,inactive,inactive,inactive,inactive,inactive,inactive,inactive,–,inactive,–,–,–,–,–
ClC1=C(Cl)[C@]2(Cl)[C@@H]3[C@H]4C[C@H]([C@@H]5O[C@H]45)[C@@H]3[C@@]1(Cl)C2(Cl)Cl,–,inactive,–,–,inactive,–,–,–,inactive,inactive,inactive,inactive,inactive,–,inactive,–,72 µM (active),45.4 µM (active),–,–
CCC(C)(c1ccc(O)cc1)c1ccc(O)cc1,86.3 µM (active) and 76.2 µM (active),inactive,75.7 µM (active),–,–,36.9 µM (active),–,–,–,–,–,inactive,inactive,84.6 µM (active) and 82.3 µM (active),–,77.1 µM (active),41 µM (active),46.9 µM (active),46.2 µM (active),46.2 µM (active)
O=C(N[C@H]1CN2CCC1CC2)c1cc2ccoc2cn1,–,inactive,–,–,inactive,–,inactive,inactive,inactive,inactive,inactive,inactive,inactive,–,inactive,–,–,–,–,–
Clc1ccc(Cl)cc1,–,inactive,–,–,inactive,–,inactive,inactive,inactive,inactive,inactive,inactive,inactive,–,inactive,–,–,–,–,–
ClC(Cl)=C(c1ccc(Cl)cc1)c1ccc(Cl)cc1,–,inactive,–,–,inactive,–,inactive,inactive,inactive,inactive,inactive,inactive,inactive,–,inactive,–,–,–,–,–
CC(c1ccc(O)cc1)(c1ccc(O)cc1)c1ccc(O)cc1,78.9 µM (active),inactive,–,–,–,–,inactive,inactive,inactive,inactive,–,inactive,inactive,80.8 µM (active),inactive,–,–,–,–,–
CCOC(=O)C(O)(c1ccc(Cl)cc1)c1ccc(Cl)cc1,55.2 µM (active) and 50.6 µM (active),–,80.1 µM (active) and 66.1 µM (active),81.7 µM (active) and 24.7 µM (active),–,–,inactive,inactive,inactive,inactive,–,–,–,68.6 µM (active) and 60.8 µM (active),inactive,59.7 µM (active) and 25.1 µM (active),–,–,–,–
c1cc2ccc3cccc4ccc(c1)c2c34,–,inactive,–,–,inactive,–,inactive,inactive,inactive,inactive,inactive,inactive,inactive,–,inactive,–,–,–,–,–
